From PubChem BioAssay
JMJD2A Tudor – qHTS Assay for Inhibitors of JMJD2A-Tudor Domain | Lysine-specific demethylase 4A (Homo sapiens), O75164 | AlphaScreen JMJD2A-Tudor / H3K4me3 peptide binding | 4.4% of 390,000 active | Potency, µM (titrated, usually from 114 µM), for inactives: at the highest dose activity change, negative = inhibition, most hits filed as inhibitors; also: % is scaled to controls: 0 for no effect and ±100 for the full control effect; nearly all actives have a fitted effect of over 50% in size
HP1b chromo inh – HTS for Inhibitors of HP1-beta Chromodomain Interactions with Methylated Histone Tails; Chromobox protein homolog 1 (Homo sapiens), P83916; AlphaScreen HP1-beta / biotin-H3K9me3 peptide binding; Potency, µM (titrated, usually from 114 µM), for inactives: top-dose activity change, negative = inhibition, most hits filed as inhibitors; 0.56% of 390,000 active; AID 540317, 2011; also: nearly all actives have a fitted effect of over 70% in size
Target sequence (P83916 whole entry, looked up): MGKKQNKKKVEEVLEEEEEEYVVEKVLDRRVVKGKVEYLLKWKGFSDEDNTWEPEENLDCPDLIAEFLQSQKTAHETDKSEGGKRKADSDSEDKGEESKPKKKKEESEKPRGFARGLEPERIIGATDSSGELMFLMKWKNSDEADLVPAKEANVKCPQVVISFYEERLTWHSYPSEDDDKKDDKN
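HP1-beta protein (50 nM final) preincubated 30 min at room temperature with biotinylated H3(1-18)K9me3 peptide (50 nM) in PBS pH 7.4, 0.01% Tween-20, then compound added for 30 min. AlphaScreen streptavidin donor/nickel chelate acceptor beads (10 ug/mL final), 30 min dark, luminescence read.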
L3MBTL1 block – qHTS Assay for the Inhibitors of L3MBTL1 | Lethal(3)malignant brain tumor-like protein 1 (Homo sapiens), Q9Y468 | AlphaScreen L3MBTL1–H3K9me1 peptide binding | Potency, µM (top dose mostly 57.1 µM), for the others: top-dose activity, negative = inhibition, actives largely listed as inhibitors | 0.66% of 230,000 active; also: % is scaled to controls: 0 for no effect and ±100 for the full control effect; nearly all actives have a fitted effect of over 60% in size
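AlphaScreen proximity signal between nickel-chelate acceptor and streptavidin donor beads (final 10 ug/mL) reports binding of 50 nM L3MBTL1 to 75 nM biotin-H3 K9me1 peptide; complex incubated with compounds 30 min at room temperature; cefsulodin titration as control.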
BAZ2B block – qHTS Assay for Inhibitors of BAZ2B; AlphaScreen BAZ2B-H3K14Ac peptide displacement; Potency, µM (series often up to 114 µM), for inactives: top-dose activity change, negative = inhibition, actives largely listed as inhibitors; 4.4% of 360,000 active; also: % is scaled to controls: 0 for no effect and ±100 for the full control effect; nearly all actives have a fitted effect of over 60% in size
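BAZ2B 50 nM plus b-H3(5-23)K14Ac 50 nM, PBS pH 7.4/0.01% Tween-20, 30 min RT; compound added (max 110 uM), 30 min RT; streptavidin donor/Ni-chelate acceptor beads 10 ug/mL final, 20 min dark; AlphaScreen read.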
Sfp PPTase inh – qHTS Assay for Inhibitors of Bacillus subtilis Sfp phosphopantetheinyl transferase (PPTase) | Biochemical Sfp PPTase activity, qHTS | 4'-phosphopantetheinyl transferase ffp (Bacillus subtilis), Q9F4F7 | 3.5% of 310,000 active | Potency, µM, inactives show largest response in the series, negative = inhibition, hits mostly inhibitors;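 also: the enzyme is Sfp with the accession as filed and its product quenches rhodamine fluorescence; 0% = enzyme reaction without inhibitor and -100% = no enzyme wells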
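With Hepes-Na pH 7.6 buffer containing 10 mM MgCl2, Sfp (15 nM) modified BHQ-2-YbbR (12.5 uM) using rhodamine-CoA (5 uM). Two reads 30 minutes apart at 525/598 nm yielded each well's rate.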
G9a block – qHTS Assay for Inhibitors of Histone Lysine Methyltransferase G9a | Histone-lysine N-methyltransferase EHMT2 (Homo sapiens), Q96KQ7 | G9a H3K9 monomethylation, AlphaScreen, 2 h | Potency, µM (doses to about 102 µM), for the others: top-dose activity, negative = inhibition, usual class: inhibitors | 8.8% of 350,000 active | AID 504332, 2011; also: % is scaled to controls: 0 for no effect and ±100 for the full control effect; nearly all actives have a fitted effect of over 75% in size
Target sequence (Q96KQ7 913-1193 limits assumed): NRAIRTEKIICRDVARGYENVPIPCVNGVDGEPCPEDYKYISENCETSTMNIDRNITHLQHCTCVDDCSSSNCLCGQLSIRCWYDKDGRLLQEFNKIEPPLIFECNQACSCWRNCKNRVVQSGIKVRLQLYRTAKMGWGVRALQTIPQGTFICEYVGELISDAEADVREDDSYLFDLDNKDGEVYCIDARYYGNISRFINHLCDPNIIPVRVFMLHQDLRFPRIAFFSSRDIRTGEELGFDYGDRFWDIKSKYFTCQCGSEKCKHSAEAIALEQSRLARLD
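Compounds were preincubated with 20 nM G9a for 15 min, after which biotinylated H3K9 peptide (500 nM) and SAM (20 uM) started a 2 h room-temperature reaction. Monomethylated product was quantified by antibody-based AlphaScreen chemiluminescence.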
* = called active by the depositor; u = inconclusive; x = no result shown; ! = not confirmed by another sample; [ ] = dose if it differs, or a comment. Sampled rows, rich in hits. Any-hit rate of the full collection: about 12%. Calls follow the shape of the dose curve; as a rule, active = well fitted curve in the direction sought with a large enough effect; inconclusive = small, poorly fitted or top-dose-only effect, or another doubt; inactive = no such curve, though single readings can be large; an effect the other way counts as inactive or inconclusive. Potency is read from the fitted curve at half-maximal effect.

SMILES	JMJD2A Tudor	HP1b chromo inh	L3MBTL1 block	BAZ2B block	Sfp PPTase inh	G9a block
Cc1ccc(OCC(=O)Nc2cc(S(=O)(=O)N3CCCCC3)ccc2N2CCN(C)CC2)c(C)c1	u	-28%	-9%	u	x	45µM*
COc1ccc(C)cc1-n1c(SCC(=O)NCc2ccco2)nc2c([nH]c3ccccc32)c1=O	-27%	-2%[57 µM]	x	-35%	x	0%[59 µM]
CCOc1ccc(-n2c(C)cc(C(=O)CCl)c2C)cc1	u	u	x	-22%	-1%	45µM*
CCCN(CCC)C(=O)Cn1c(SCc2cccc(C(F)(F)F)c2)nc2cccnc21	-2%	38%	x	1%	x	-38%[59 µM]
CCCCCCCCCCOCCC(=O)O	x	x	x	x	10%	29%[59 µM]
Cc1nn(-c2ccccc2)c(Cl)c1/C=N/Nc1ccc(S(=O)(=O)Nc2ccccc2C(=O)O)cc1[N+](=O)[O-]	50µM*	u	u	14µM*	-21%	20µM*
COc1ccc(N2CCN(C(=O)c3oc4ccccc4c3NC(=O)CCc3cc(OC)no3)CC2)cc1	45µM*	-21%	x	u	1%	35µM*
Cc1cc(C)c2c(=O)[nH]c(SCC(=O)c3ccc(C)c(C)c3)nc2n1	2%	24%	31%	-13%	56µM*	50µM*
O=C1C=C(NCCc2cc(Br)c(O)c(Br)c2)C(=O)c2ncccc21	28µM*	32µM*	x	x	x	x
CCOc1ccc(S(=O)(=O)Nc2ccc3c(c2)c(C(C)=O)c(C)n3S(=O)(=O)c2ccc(OCC)cc2)cc1	-24%	16%	x	-9%	x	u
O=C1C2C3C=CC(C4CC34)C2C(=O)N1/N=C/c1ccc(-c2cccc([N+](=O)[O-])c2)o1 (stereo not drawn)	-34%	-6%	-10%	u	-8%	u
Nc1ccc(-c2c3ccc(=O)cc-3oc3cc(O)ccc23)cc1C(=O)O	u	u	x	u	-11%	45µM*
CN(C)c1ccc(CNS(=O)(=O)c2ccc3c(c2)NC(=O)CS3)cc1	u	-4%	x	u	6%	50µM*
COc1cc(CNC2CCCCC2OC)cc(OC)c1 (stereo not drawn)	5.6µM*	u	4%	56µM*	2%	u
CCOC(=O)c1ccc(N2C(=O)CC(N(C)CCc3ccc(OC)c(OC)c3)C2=O)cc1 (stereo not drawn)	-7%	40%	0%	-1%	2%	14µM*
CC(=O)C1=NN(c2ccccc2)C(c2cccs2)N1c1ccc(N(C)C)cc1 (stereo not drawn)	14µM*	u	x	45µM*	9%	28µM*
COc1ccc(C2CC(c3ccccc3)=NN2c2ccc(Cl)c(C(=O)O)c2)cc1 (stereo not drawn)	30%	90%	33%	25%	56µM*	x
Cc1cc(C)c2c(-n3cccc3)c(C(=O)NCCc3ccc(Cl)cc3)sc2n1	-14%	70%	x	11%	x	-6%[59 µM]
O=S(=O)(Nc1cccnc1)c1cccc(Cl)c1	-12%	32%	x	-2%	17%	-51%[59 µM]
CCCN1CCN(CCCNC(=O)c2cc3c(=O)oc4ccc(C)cc4c3s2)CC1	-10%	22%	x	-4%	4%	-1%
COc1ccc(C2CC(=O)c3c([nH]c(C(=O)OCc4ccccc4)c3C)C2)cc1 (stereo not drawn)	-36%	24%	x	-12%	x	-16%[59 µM]
COc1ccc(-c2noc(CCC(=O)NC3CCCCCC3)n2)cc1	-13%	31%	x	2%	9%	8%
Cc1cccn2c(=O)c3cc(C(=O)NCCc4ccc(S(N)(=O)=O)cc4)n(C)c3nc12	-22%	17%	x	-6%	x	-8%[59 µM]
COc1ccc(S(=O)(=O)Nc2cccc3ccccc23)cc1	-23%	22%	x	x	x	x
O=C(/C=C/c1ccccc1)n1cnnc1SC/C=C/c1ccccc1	20%	47%	10%	9%	u	20µM*
SMILES	JMJD2A Tudor	HP1b chromo inh	L3MBTL1 block	BAZ2B block	Sfp PPTase inh	G9a block
O=[N+]([O-])c1ccc(Oc2ccc(S(=O)(=O)Nc3ccccc3)cc2)cc1	-26%	13%	-15%	-30%	6%	u
COc1ccc(C(=O)c2oc3ccccc3c2NC(=O)c2cc(=O)c3ccc(C)cc3o2)cc1Cl	-17%	25%	x	u	x	-6%[59 µM]
COc1ccc(-c2c(C)c3ccc(O)cc3oc2=O)cc1OC	14%	47%	x	-15%	-22%	20%
CCN1CCCc2cc(CN(CCN3CCOCC3)C(=S)Nc3ccc(C)cc3)ccc21	u	u	x	13µM*	17%	13µM*
CCCC(=O)Nc1sc(Cc2ccccc2)c(C)c1C(N)=O	-23%	u	-3%	-26%	13µM*	3.5µM*
CCn1ccnc1CNCc1cn(-c2cc(C)ccc2C)nc1-c1ccccc1	u	10%	u	40µM*	-14%	-10%
C=CCNc1nc(-c2ccccn2)nnc1-c1ccccc1	35µM*	46%	x	0.89µM*	u	47%
COc1ccc(-c2cc3nc(-c4ccc(C)cc4)cc(C(F)(F)F)n3n2)cc1	9%	39%	x	7%	x	-32%[59 µM]
COc1ccc2nc(SCC(=O)Nc3c(C)cccc3C)[nH]c2c1	1%	20%	-4%	5%	1%	5%[12.7 µM]
Cc1[nH]c2ccc(-c3n[nH]c(=S)n3-c3ccc(Br)cc3)cc2c1C	-17%	30%	3%	u	13%	-1%
Cc1ccc(NC(=O)c2cnn3c(C(F)F)cc(-c4ccccc4)nc23)c(C)c1	-16%	34%	x	-1%	x	-1%[59 µM]
O=S(=O)(c1cccc(-c2n[nH]c(=S)n2C2CCCC2)c1)N1CCOCC1	4µM*	12%	x	x	-10%	10µM*
CCOc1ccccc1NC(=O)Cn1c(=O)n(Cc2nc(C)no2)c(=O)c2ccccc21	12%	68%	x	-3%	x	u
COC(=O)c1c(-c2ccc(C(C)(C)C)cc2)csc1NC(=O)C1C2CCC(O2)C1C(=O)O (stereo not drawn)	u	u	6%	-12%	11µM*	1.8µM*
Cc1cc(/C=C2/C(=N)N3C(c4ccccc4)=CSC3=NC2=O)c(C)n1-c1ccc(Cl)cc1	-10%	13%	x	x	x	x
CCOC(=O)c1c(C)n(-c2ccc(C)cc2)c2ccc(OCC(O)CNCC3CCCO3)cc12 (stereo not drawn)	13µM*	u	x	28µM*	45µM*	16µM*
